TDP1 cell noCPT – qHTS for Inhibitors of human tyrosyl-DNA phosphodiesterase 1 (TDP1): qHTS in cells in absence of CPT; DT40 Tdp1-/- hTDP1 cells, no CPT, ATP luminescence, 48 h; Potency, µM (highest dose often 46.2 µM), inactives show at the top dose activity change, negative = growth inhibition, most hits filed as inhibitors; 15% of 420,000 active; further: potency means the concentration at half of the fitted maximal effect; nearly all actives have a fitted effect of over 55% in size
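No-CPT arm: Tdp1-/-;hTDP1 DT40 cells (400/well) plus compounds, incubated ≥48 hr at 37 °C. Readout CellTiter-Glo luminescence.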
HT1080NT lethal – qHTS for induction of synthetic lethality in tumor cells producing 2HG: qHTS for the HT-1080-NT fibrosarcoma cell line; HT-1080-NT fibrosarcoma viability, CellTiter-Glo ATP luminescence, 48 h; AID 686970, 2013; 1.6% of 360,000 active; Potency, µM (titrated, usually from 46.1 µM), inactives show at the top dose activity, negative = less viability, hits mostly cytotoxic;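 further: NT is the 2HG producing partner of a matched IDH1 knockdown line; potency means the concentration at half of the fitted maximal effect; 0% = DMSO-treated cells and -100% = media-only wells without cells; nearly all actives have a fitted effect of over 55% in size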
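Viability of the 2HG-overproducing fibrosarcoma line after 48 hours of compound exposure at 37 degrees C was determined by luminescence with CellTiter-Glo, and concentration-effect curves were then fitted and categorized.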
HT1080 IDH1KD tx – qHTS for induction of synthetic lethality in tumor cells producing 2HG: qHTS for the HT-1080-IDH1KD cell line; HT-1080 IDH1 knockdown viability, ATP luminescence, 48 h; Potency, µM (titrated, usually from 46.1 µM), inactives show top-dose activity, negative = toxicity, hits mostly cytotoxic; 2% of 360,000 active; AID 686971, 2013;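 further: potency means the concentration at half of the fitted maximal effect; 0% = DMSO wells and -100% = cell-free medium wells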
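IDH1KD HT-1080 cells, 750/well, RPMI + 5% FBS; compound pinned after 2 h settling; 48 h, 37 °C; CellTiter-Glo luminescence; % activity normalised to DMSO and no-cell wells; curves fitted, classed by r2 and efficacy.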
IL-1B inflam inh – qHTS for Inhibitors of Inflammasome Signaling: IL-1-beta AlphaLISA Primary Screen; THP-1 LPS/ATP IL-1B secretion, AlphaLISA, 16 h; hits give low values; activity change, % at 57.5 µM; 4.7% of 360,000 active; AID 743279, 2014; in the data active means activity change below about -50%; inconclusive means mostly about -30% to -49%
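Secreted IL-1B measured by AlphaLISA bead assay after 16 h compound exposure of THP-1 cells; compounds (final up to 57.5 uM) added 1 h before LPS (250 ng/mL) and ATP (1.25 mM) stimulation; lower signal means less secretion.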
DT40 TDP1 CPT – qHTS for Inhibitors of human tyrosyl-DNA phosphodiesterase 1 (TDP1): qHTS in cells in presence of CPT; chicken DT40 Tdp1-/-;hTDP1 cells + 20 nM CPT, ATP luminescence, 48 h; Potency, µM (series often up to 46.2 µM), for inactives: top-dose activity change, negative = growth inhibition, most hits filed as inhibitors; 12% of 420,000 active; AID 686979, 2013; further: potency means the concentration at half of the fitted maximal effect; nearly all actives have a fitted effect of over 55% in size
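Chicken DT40 Tdp1-/- cells complemented with human TDP1, 400 cells/well, exposed to compounds plus 20 nM camptothecin for at least 48 h at 37 C; viability read as ATP content by CellTiter-Glo luminescence.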
Numbers without * were called inactive; i = inactive; u = inconclusive; x = no result shown; [ ] = another dose, or the depositor's remark. A selection: hits, their analogues and other compounds. The true share with any hit is near 19%. Unless noted, the call rests on the fitted dose curve; in most records, active means well fitted curve in the direction sought with a large enough effect; inconclusive means small, poorly fitted or top-dose-only effect, or another doubt; inactive means no such curve, though single readings can be large; an effect the other way counts as inactive or inconclusive. Unless noted, on the % scale 0 is the no-effect control and ±100 the full control effect.

SMILES | TDP1 cell noCPT | HT1080NT lethal | HT1080 IDH1KD tx | IL-1B inflam inh | DT40 TDP1 CPT
Cc1cc(N=NC(=O)c2ccccc2O)c2ccccc2c1O | 18.4µM* | u | u | 0.0 | 16.4µM*
CSc1ccccc1OCc1cc(C(=O)NC(C)Cc2cccc(C)n2)no1 (stereo unspecified) | 13µM* | -2.7% | -8.0% | -56.7* | 16.4µM*
Cc1cc2ccccc2c[n+]1CC(=O)c1ccc(F)cc1 | 12.6µM* | x | x | x | u
Cc1ccc(Cl)cc1NC(=S)N(CCCN1CCOCC1)Cc1ccco1 | 1.1% | -5.2% | -1.8% | -22.2 | 11.0%
C=CCn1c(SCC(=O)Nc2ccc(N3CCOCC3)cc2)nc2ccccc2c1=O | -5.1% | 3.6% | 8.6% | 29.0 | -16.4%
CCCCOc1ccc(C(=O)N/N=C/c2ccc(OCCN3CCCCC3)c(OC)c2)cc1 | u | -25.0% | -24.9% | -80.5* | 20.6µM*
CCCCCCCCN1[C@@H](CC(=O)O)c2ccc(C(F)(F)F)cc2S1(=O)=O | u | -9.7% | -2.6% | 1.9 | u
CCC(CC)NC(=O)c1cc2c(C)nn(Cc3ccccc3Cl)c2s1 | u | -29.6% | u | -19.5 | 23.1µM*
O=C(COc1ccccc1)Nc1nnc(S(=O)(=O)N2CCCCCC2)s1 | -18.7% | -5.0% | -4.7% | -21.0 | -20.5%
Cc1cc(C)cc(N2C(=O)CC(Sc3nnnn3-c3ccccc3)C2=O)c1 (stereo unspecified) | 5.17µM* | 7.08µM* | 2.51µM* | -17.2 | 2.59µM*
CCOC(=O)N1CCN(C(=O)C[C@@H]2C[C@@]3(C(=O)OCC)CCCC=C3N(CCc3ccc(OC)c(OC)c3)C2=O)CC1 | u | -3.8% | 10.8% | -21.3 | u
O=C(Oc1oc(-c2ccco2)nc1C=Nc1ccc(Cl)cc1)c1ccco1 | 9.2µM* | -6.7% | -2.7% | -3.1 | 10.3µM*
COc1ccc(S(=O)(=O)c2c(C(=O)c3ccc(C)c(C)c3)cnc3ccc(C)cc23)cc1 | 6.51µM* | x | x | x | 7.31µM*
CC(=O)Nc1cnc(-c2cc(C)c(O)c(C)c2)cn1 | -23.5% | -7.3% | -21.4% | 1.5 | u
Cc1ccc(CC(=O)NCc2ccc(Cl)cc2)cc1 | 3.66µM* | 20.6µM* | 9.2µM* | 33.2 | 4.61µM*
COCCN1C[C@@H](CO)O[C@@H](n2cnc3c(NCc4ccncc4)ncnc32)C1 | -11.7% | 24.4% | 17.8% | 30.5 | u
CC(C)(C)c1cc(C(C)(C)C)c2oc(=O)c(-c3nc4ccccc4[nH]3)cc2c1 | 8.2µM* | x | x | x | 9.2µM*
O=C(/C=C/c1ccco1)Nc1ccc2c(c1)OCCO2 | -17.1% | 9.8% | 9.1% | -70.3* | -16.3%
CCCC(=O)N1c2ccccc2C(N(C(C)=O)c2ccccc2)CC1C (stereo unspecified) | u | -3.5% | 0.0% | 29.9 | 23.1µM*
NS(=O)(=O)c1ccc(CCNC(=O)c2ccc(-c3ccccc3)cc2)cc1 | -1.9% | 12.2% | 9.8% | -0.5 | u
O=C(OCc1ccccc1)c1c(-c2ccccc2)oc2c1C(OCCO)CCC2 (stereo unspecified) | 16.4µM* | -8.5% | -14.6% | 10.6 | u
CC(C)CN(C(=O)COC(=O)Cc1ccc(Cl)cc1)c1c(N)n(Cc2ccccc2)c(=O)[nH]c1=O | u | 25.9µM* | 23.1µM* | 1.1 | u
O=C(NNC(=O)c1ccccc1OCc1ccc(F)cc1)c1ccccc1O | 5.17µM* | -13.2% | u | 36.9 | 6.51µM*
CCOc1ccc(NC(=O)CN2CCN(CC(=O)Nc3ccccc3OC)CC2)cc1 | u | -5.6% | -1.8% | 5.2 | u
O=C1Nc2ccccc2C(=O)C1(Cl)Cc1ccccc1 (stereo unspecified) | 5.17µM* | -23.4% | -16.0%[9.24 µM] | 9.3 | 6.51µM*
CCOC(=O)c1noc2ncnc(Nc3ccc(F)cc3F)c12 | -11.3% | x | x | x | -14.0%
Cc1c(Cc2ccccc2)c(=O)oc2cc(OCC(=O)NCC3CCC(C(=O)O)CC3)ccc12 (stereo unspecified) | -10.3% | -7.0% | 0.8% | 9.8 | 2.7%

Assay outcomes (PubChem BioAssay)
